Consider one sequence from paper PMC7862700, “An all-to-all approach to the identification of sequence-specific readers for epigenetic DNA modifications on cytosine”.

Test in all cases: DAPPL (digital affinity profiling via proximity ligation, sequencing); 10 mM Tris-HCl pH 7.5, 50 mM NaCl, 1 mM DTT, 4% glycerol, room temperature, 30 min; GST-TFs on glutathione beads, 16-mer random dsDNA library, 0.1% formaldehyde crosslink after washing; high values mean tight binding
The target in assay [1] is T1, FEV (Homo sapiens, UniProt Q99581 1-238).
T1 sequence: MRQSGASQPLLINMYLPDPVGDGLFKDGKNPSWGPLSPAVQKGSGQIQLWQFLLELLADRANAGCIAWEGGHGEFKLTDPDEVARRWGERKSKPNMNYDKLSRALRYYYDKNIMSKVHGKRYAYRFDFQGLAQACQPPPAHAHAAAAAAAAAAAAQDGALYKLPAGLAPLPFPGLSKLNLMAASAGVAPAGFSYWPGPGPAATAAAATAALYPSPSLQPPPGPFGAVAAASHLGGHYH
The conditions noted are these: protein: recombinant; tags: N-terminal GST; dsDNA, one strand shown. The method, boiled down:
(§1)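 In yeast, human transcription factors were expressed with a GST fusion, then pulled down on glutathione beads and given DNA barcodes. Pooled with a tag-only sample, they were exposed to 200 nmole of a 16-mer random double-stranded DNA library (Tris/NaCl/DTT/glycerol buffer, room temperature, 30 min), washed, crosslinked with 0.1% formaldehyde, proximity-ligated using BsaI/T4 ligase for 1 h at 37 °C, PCR-amplified and read on an Illumina NextSeq500. Each hexamer's frequency of reads for a factor, divided by the matching frequency for the tag-only sample, gives the binding signal.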

The target of assay [2] is ETV5 (Homo sapiens, UniProt P41161 1-510). The conditions noted are these: protein: recombinant; tags: N-terminal GST; dsDNA, one strand shown. The method, boiled down:
as §1

Assay [3] concerns the target HSF1 (Homo sapiens, UniProt Q00613 1-529). Conditions: protein: recombinant; tags: N-terminal GST; chain copies: 3; dsDNA, one strand shown. The method in brief: as §1
In assay [4] the target is T2, SPIC (Homo sapiens, UniProt Q8N5J4 1-248).
T2 sequence: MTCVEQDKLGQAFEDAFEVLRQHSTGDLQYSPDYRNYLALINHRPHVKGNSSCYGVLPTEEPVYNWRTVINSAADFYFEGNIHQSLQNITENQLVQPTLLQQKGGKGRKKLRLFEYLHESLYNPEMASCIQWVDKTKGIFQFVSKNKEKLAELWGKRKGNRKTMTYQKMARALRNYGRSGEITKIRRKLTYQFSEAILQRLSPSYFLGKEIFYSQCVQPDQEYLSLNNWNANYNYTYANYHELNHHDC
Conditions: protein: recombinant; tags: N-terminal GST; dsDNA, one strand shown. The method in brief: as §1

Assay [5] has as its target ELF4 (Homo sapiens, UniProt Q99607 1-663). Conditions: protein: recombinant; tags: N-terminal GST; dsDNA, one strand shown. The method, boiled down: as §1
Assay [6] addresses T3, ELK4 (Homo sapiens, UniProt P28324-2 1-405).
T3 sequence: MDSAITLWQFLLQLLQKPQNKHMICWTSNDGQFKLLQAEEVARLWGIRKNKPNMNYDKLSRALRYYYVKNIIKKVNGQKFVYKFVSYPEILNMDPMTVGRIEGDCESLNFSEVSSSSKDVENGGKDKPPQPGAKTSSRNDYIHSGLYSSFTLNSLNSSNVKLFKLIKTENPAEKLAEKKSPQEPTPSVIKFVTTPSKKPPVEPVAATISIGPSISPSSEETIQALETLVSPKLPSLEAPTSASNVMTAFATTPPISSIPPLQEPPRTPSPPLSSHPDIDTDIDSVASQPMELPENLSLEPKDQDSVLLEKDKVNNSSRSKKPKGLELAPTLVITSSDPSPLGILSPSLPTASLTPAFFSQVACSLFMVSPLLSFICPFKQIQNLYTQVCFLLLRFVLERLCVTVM
The conditions noted are these: protein: recombinant; tags: N-terminal GST; dsDNA, one strand shown. The method, boiled down:
as §1

For assay [7], the target named is T4, ETV2 (Homo sapiens, UniProt O00321 1-342).
T4 sequence: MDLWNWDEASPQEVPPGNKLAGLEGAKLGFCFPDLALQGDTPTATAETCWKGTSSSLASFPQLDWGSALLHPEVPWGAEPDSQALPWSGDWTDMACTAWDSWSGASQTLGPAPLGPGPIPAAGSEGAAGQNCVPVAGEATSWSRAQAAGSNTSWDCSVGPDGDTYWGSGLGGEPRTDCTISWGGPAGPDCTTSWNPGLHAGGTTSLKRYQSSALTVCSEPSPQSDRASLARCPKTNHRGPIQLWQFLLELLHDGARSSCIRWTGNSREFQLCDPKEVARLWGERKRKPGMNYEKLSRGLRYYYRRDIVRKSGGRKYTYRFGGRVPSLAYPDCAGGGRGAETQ
Conditions: protein: recombinant; tags: N-terminal GST; dsDNA, one strand shown. The method in brief:
as §1

Assay [8] deals with T5, ELF3 (Homo sapiens, UniProt P78545 1-371).
T5 sequence: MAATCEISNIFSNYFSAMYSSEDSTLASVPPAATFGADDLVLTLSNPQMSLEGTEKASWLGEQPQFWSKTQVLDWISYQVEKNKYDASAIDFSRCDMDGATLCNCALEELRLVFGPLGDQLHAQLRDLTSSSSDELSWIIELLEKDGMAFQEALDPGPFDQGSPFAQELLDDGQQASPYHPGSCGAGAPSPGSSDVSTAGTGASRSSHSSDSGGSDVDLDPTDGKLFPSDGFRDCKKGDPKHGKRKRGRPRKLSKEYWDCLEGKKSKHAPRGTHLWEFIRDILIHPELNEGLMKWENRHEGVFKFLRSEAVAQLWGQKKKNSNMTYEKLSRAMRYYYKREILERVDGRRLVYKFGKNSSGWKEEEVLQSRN
The conditions noted are these: protein: recombinant; tags: N-terminal GST; dsDNA, one strand shown. The method, boiled down:
as §1

Assay [9] deals with CRX (Homo sapiens, UniProt O43186 1-299). The conditions noted are these: protein: recombinant; tags: N-terminal GST; dsDNA, one strand shown. The method in brief:
as §1

The target of assay [10] is ETV1 (Homo sapiens, UniProt P50549 1-477). The conditions noted are these: protein: recombinant; tags: N-terminal GST; dsDNA, one strand shown. The method in brief:
as §1

Assay [11] deals with T6, ERF (Homo sapiens, UniProt P50548 1-548).
T6 sequence: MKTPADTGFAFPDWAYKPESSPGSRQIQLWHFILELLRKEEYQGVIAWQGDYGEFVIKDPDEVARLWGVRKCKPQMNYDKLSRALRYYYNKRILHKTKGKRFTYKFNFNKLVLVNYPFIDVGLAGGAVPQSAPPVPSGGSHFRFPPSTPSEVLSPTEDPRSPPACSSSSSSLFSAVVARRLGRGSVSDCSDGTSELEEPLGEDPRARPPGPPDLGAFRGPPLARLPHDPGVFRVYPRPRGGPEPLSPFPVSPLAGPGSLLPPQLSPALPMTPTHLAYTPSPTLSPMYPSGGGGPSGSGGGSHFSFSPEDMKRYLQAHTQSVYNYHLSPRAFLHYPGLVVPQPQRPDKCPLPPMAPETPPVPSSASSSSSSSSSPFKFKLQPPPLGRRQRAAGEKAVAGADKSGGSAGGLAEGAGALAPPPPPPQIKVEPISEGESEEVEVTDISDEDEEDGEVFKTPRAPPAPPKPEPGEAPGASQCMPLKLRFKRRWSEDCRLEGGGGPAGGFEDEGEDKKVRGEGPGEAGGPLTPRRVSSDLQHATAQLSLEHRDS
Conditions: protein: recombinant; tags: N-terminal GST; dsDNA, one strand shown. The method in brief: as §1

The target in assay [12] is T7, ETV3L (Homo sapiens, UniProt Q6ZN32 1-361).
T7 sequence: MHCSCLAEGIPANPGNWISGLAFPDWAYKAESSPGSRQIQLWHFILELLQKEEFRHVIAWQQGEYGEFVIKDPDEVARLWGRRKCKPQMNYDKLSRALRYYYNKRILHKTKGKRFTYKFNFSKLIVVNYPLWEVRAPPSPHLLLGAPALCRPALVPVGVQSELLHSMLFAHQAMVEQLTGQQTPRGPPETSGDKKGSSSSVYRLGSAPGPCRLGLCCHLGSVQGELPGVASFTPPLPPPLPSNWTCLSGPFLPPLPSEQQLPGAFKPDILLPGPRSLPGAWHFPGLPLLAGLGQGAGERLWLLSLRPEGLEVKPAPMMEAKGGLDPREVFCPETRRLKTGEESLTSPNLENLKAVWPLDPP
The conditions noted are these: protein: recombinant; tags: N-terminal GST; dsDNA, one strand shown. The method in brief: as §1

Assay [13] deals with T8, ETS2 (Homo sapiens, UniProt P15036 1-469).
T8 sequence: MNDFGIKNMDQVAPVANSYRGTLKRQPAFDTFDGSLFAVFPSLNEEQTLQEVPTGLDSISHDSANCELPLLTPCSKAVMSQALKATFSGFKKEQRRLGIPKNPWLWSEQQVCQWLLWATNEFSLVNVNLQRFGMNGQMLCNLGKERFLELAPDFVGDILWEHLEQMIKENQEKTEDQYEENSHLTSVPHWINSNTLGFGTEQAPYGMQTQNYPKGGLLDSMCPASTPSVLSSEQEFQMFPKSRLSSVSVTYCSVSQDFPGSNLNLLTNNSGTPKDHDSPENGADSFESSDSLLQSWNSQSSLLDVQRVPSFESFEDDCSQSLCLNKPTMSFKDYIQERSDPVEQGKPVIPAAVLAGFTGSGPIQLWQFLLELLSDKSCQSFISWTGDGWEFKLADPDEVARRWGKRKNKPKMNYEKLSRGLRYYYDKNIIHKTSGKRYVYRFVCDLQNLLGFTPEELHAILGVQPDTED
Conditions: protein: recombinant; tags: N-terminal GST; dsDNA, one strand shown. The method, boiled down: as §1

For assay [14], the target named is T9, SPDEF (Homo sapiens, UniProt O95238 1-335).
T9 sequence: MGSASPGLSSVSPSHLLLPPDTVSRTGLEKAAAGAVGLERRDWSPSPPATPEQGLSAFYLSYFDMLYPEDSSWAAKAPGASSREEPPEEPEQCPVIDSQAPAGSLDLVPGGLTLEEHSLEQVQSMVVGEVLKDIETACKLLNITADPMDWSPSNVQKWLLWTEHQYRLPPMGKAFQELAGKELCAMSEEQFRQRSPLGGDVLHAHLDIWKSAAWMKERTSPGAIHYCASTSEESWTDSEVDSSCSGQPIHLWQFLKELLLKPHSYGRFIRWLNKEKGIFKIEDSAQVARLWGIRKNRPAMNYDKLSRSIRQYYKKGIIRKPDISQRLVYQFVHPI
The conditions noted are these: protein: recombinant; tags: N-terminal GST; dsDNA, one strand shown. The method, boiled down: as §1

The target of assay [15] is T10, ETV7 (Homo sapiens, UniProt Q9Y603 1-341).
T10 sequence: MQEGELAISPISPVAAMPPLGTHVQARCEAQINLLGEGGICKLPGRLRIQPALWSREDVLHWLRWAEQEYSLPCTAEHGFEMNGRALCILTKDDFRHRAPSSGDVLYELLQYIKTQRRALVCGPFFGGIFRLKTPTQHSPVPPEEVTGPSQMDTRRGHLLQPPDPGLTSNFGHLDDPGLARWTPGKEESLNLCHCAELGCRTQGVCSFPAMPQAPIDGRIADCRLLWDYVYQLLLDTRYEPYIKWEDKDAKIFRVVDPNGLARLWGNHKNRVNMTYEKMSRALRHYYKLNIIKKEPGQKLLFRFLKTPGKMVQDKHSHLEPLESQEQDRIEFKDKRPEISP
Conditions: protein: recombinant; tags: N-terminal GST; dsDNA, one strand shown. The method, boiled down:
as §1

Assay [16] deals with T11, ELF5 (Homo sapiens, UniProt Q9UKW6-2 1-255).
T11 sequence: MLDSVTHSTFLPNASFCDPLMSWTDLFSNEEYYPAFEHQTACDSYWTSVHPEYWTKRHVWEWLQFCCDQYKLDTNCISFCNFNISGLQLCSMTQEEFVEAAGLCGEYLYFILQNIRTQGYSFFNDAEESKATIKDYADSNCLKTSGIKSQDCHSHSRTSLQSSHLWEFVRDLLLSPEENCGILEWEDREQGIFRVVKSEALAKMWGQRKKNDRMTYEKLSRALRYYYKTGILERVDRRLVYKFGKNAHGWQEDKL
The conditions noted are these: protein: recombinant; tags: N-terminal GST; dsDNA, one strand shown. The method, boiled down: as §1

Assay [17] has as its target T12, ETV3 (Homo sapiens, UniProt P41162-2 1-143).
T12 sequence: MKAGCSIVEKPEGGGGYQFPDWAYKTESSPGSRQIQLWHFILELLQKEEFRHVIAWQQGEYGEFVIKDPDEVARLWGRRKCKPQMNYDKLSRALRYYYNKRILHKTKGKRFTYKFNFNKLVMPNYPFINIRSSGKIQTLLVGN
The conditions noted are these: protein: recombinant; tags: N-terminal GST; dsDNA, one strand shown. The method, boiled down:
as §1

Assay [18] addresses ETV6 (Homo sapiens, UniProt P41212 1-452). The conditions noted are these: protein: recombinant; tags: N-terminal GST; dsDNA, one strand shown. The method, boiled down:
as §1

Sequence of ETV5 (P41161 whole entry): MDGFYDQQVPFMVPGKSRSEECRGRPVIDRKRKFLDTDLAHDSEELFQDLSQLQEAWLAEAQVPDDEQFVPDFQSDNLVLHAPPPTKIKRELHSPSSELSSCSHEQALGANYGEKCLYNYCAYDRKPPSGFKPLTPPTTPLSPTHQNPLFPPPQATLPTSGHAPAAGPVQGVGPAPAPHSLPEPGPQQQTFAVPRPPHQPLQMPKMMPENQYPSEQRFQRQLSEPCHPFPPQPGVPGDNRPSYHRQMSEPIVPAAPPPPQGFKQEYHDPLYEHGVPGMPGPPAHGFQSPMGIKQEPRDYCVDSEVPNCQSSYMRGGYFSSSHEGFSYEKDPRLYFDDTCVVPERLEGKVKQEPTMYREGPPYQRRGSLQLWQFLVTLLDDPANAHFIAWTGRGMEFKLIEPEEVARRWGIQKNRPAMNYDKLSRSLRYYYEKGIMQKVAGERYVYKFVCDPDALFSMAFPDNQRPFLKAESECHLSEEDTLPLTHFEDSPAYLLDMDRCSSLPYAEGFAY
Sequence of HSF1 (Q00613 whole entry): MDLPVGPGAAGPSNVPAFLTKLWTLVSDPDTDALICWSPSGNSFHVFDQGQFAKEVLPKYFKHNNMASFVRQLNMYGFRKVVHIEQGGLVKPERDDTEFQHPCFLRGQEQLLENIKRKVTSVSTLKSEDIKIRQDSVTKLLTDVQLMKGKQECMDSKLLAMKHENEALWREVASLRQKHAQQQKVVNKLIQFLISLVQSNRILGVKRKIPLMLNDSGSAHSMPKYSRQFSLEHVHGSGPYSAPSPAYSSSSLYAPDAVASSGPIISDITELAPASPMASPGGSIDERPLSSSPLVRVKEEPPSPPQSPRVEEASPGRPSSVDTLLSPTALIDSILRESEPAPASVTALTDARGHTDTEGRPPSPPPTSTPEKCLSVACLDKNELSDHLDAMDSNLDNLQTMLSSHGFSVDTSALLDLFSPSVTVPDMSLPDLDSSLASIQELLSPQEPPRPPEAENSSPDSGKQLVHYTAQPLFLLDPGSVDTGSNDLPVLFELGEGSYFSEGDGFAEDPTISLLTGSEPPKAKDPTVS
Sequence of ETV6 (P41212 whole entry): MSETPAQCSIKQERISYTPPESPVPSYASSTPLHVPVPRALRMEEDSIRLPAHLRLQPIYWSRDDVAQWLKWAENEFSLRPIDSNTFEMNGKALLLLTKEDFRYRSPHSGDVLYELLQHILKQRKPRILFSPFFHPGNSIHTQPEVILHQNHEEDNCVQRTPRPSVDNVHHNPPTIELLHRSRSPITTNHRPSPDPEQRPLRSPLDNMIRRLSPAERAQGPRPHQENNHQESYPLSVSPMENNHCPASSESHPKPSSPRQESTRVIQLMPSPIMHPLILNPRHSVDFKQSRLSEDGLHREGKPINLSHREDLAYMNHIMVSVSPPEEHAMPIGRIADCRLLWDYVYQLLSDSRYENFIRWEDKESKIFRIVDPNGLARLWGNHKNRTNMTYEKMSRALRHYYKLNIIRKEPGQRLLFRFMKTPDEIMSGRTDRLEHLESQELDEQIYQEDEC
Sequence of CRX (O43186 whole entry): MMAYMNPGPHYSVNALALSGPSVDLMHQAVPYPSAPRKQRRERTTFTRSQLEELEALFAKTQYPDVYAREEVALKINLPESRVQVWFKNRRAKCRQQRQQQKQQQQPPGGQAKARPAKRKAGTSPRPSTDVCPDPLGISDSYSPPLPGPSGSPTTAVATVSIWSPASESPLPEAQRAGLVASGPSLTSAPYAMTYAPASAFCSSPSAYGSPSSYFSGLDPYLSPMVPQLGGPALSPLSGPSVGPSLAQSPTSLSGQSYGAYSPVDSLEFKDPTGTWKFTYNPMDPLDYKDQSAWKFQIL
Sequence of ELF4 (Q99607 whole entry): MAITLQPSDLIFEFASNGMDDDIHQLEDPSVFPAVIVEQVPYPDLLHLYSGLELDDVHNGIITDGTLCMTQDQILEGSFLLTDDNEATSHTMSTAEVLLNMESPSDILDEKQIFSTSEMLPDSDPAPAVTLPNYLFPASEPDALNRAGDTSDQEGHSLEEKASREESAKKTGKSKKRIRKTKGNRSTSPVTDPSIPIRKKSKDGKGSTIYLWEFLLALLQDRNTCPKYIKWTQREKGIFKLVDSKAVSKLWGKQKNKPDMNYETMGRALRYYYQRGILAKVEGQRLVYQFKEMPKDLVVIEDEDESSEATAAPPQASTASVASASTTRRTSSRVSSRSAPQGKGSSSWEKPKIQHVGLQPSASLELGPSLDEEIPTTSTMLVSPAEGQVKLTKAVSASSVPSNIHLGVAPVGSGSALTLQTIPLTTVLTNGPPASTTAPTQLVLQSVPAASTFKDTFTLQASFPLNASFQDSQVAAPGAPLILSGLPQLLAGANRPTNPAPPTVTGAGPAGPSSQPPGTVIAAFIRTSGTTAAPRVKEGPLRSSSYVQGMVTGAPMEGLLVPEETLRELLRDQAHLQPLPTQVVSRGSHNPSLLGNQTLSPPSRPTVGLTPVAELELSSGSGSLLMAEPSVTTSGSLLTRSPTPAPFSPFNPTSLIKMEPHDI
Sequence of ETV1 (P50549 whole entry): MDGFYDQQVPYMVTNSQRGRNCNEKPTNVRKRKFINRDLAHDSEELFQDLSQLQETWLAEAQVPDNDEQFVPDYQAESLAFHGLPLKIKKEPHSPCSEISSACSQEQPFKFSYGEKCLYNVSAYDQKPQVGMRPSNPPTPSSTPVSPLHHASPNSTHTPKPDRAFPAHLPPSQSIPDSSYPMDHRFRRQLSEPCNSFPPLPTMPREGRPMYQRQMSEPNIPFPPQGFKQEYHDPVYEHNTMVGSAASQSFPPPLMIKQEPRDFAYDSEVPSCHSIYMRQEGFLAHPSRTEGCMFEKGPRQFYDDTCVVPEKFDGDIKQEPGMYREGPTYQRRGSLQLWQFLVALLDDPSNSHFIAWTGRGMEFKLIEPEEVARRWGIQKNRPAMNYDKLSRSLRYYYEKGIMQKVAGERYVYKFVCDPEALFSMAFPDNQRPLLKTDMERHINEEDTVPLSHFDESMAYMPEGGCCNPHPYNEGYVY

With AATGAT, the binding signal in assay [1] is 1.18 fold enrichment (6-mer frequency, TF over GST control); in assay [2], 1.14 fold enrichment (6-mer frequency, TF over GST control); in assay [3], 1.25 fold enrichment (6-mer frequency, TF over GST control); in [4] it was 1.1 fold enrichment (6-mer frequency, TF over GST control); in [5], 1.17 fold enrichment (6-mer frequency, TF over GST control); in assay [6], 1.25 fold enrichment (6-mer frequency, TF over GST control). The binding signal was 1.21 fold enrichment (6-mer frequency, TF over GST control) in [7]; 1.17 fold enrichment (6-mer frequency, TF over GST control) in assay [8]; 1.37 fold enrichment (6-mer frequency, TF over GST control) in [9]; 1.07 fold enrichment (6-mer frequency, TF over GST control) in [10]; 1.18 fold enrichment (6-mer frequency, TF over GST control) in assay [11]; 1.24 fold enrichment (6-mer frequency, TF over GST control) in [12]. In addition, the binding signal was 1.12 fold enrichment (6-mer frequency, TF over GST control) in assay [13]; 1.13 fold enrichment (6-mer frequency, TF over GST control) in assay [14]; 1.2 fold enrichment (6-mer frequency, TF over GST control) in [15]; 1.06 fold enrichment (6-mer frequency, TF over GST control) in assay [16]; 1.21 fold enrichment (6-mer frequency, TF over GST control) in assay [17]; 1.24 fold enrichment (6-mer frequency, TF over GST control) in assay [18].
